# High-throughput results deposited in PubChem BioAssay by several laboratories.
# The list is not random: actives were taken first. Their share in the collection is about 5.2%.
# APOBEC3G inh = APOBEC3G (human) deaminase inhibition | Q9HC16 | recombinant A3G, ssDNA deamination FAM/TAMRA fluorescence | inhibition, % at 20 µM | 330,000 compounds, 0.28% hits | AID 493012;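 active = inhibition of at least 40% at 20 µM, with no more than 30% in the related APOBEC3A deaminase screen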
# NRP1-CendR mod = alters CendR peptide binding to human NRP-1 | inhibition, % at 25 µM | FAM-RPARPAR peptide binding to NRP-1, fluorescence polarization | 360,000 compounds, 0.85% hits | AID 602438;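 active = inhibition or corrected inhibition above about 18%, plus a signal ratio from 0.5 to 1.5, limit read from the data, passing the limit was not always enough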
# PfM18AAP inh-1 = blocks P. falciparum M18 aspartyl aminopeptidase. recombinant PfM18AAP, H-Glu-NHMec fluorogenic cleavage. inhibition, % at 7.35 µM. 290,000 compounds, 1.2% hits;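 active = inhibition above the campaign mean inhibition over all tested compounds plus 3 SD, cut at about 28% in these data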
# APOBEC3A inh = inhibitors of human APOBEC3A DNA deaminase | P31941 | recombinant A3A, FAM/TAMRA ssDNA deamination fluorescence | inhibition, % at 20 µM | 330,000 compounds, 0.41% hits | AID 493011;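 active = at least 40% inhibition at 20 µM here, with at most 30% in a related deaminase screen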
# CR mimetic SO = caloric restriction mimetics inhibiting age-related superoxide in yeast; S. cerevisiae aged cells, superoxide DHE fluorescence; active compounds read low; superoxide response (% of plate mean), % at 10 µM; 330,000 compounds, 0.18% hits;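 active = superoxide response under a set limit, about three screen SD below normal, cut at about 65% in these data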;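 note: yeast aged for seven days with compound at 30 °C before DHE staining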
# ALR H2O2 inh = blocks human ALR sulfhydryl oxidase activity; inhibition, % (test concentration not listed); 290,000 compounds, 3.8% hits; purified ALR, DTT oxidation, H2O2 HRP-luminol luminescence; P55789;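 active = mean replicate inhibition above about 79%, with every replicate also reaching it, limit read from the data; inconclusive = only one of the two criteria met; inactive = mean below limit and not every replicate reaching it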
# PfM18AAP inh-2 = confirmation of Plasmodium falciparum M18 aspartyl aminopeptidase inhibitors; recombinant PfM18AAP, H-Glu-NHMec fluorogenic cleavage; shares compounds with PfM18AAP inh-1; inhibition, % at 7.35 µM; AID 2170; 2,400 compounds, 28% hits;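 active = mean inhibition over replicate wells above the hit cutoff set for the earlier primary screen, cut at about 29% in these data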
# CTSL1 counter = Cathepsin L (human) inhibition, confirmation; shares compounds with PfM18AAP inh-1; purified cathepsin L1, Z-Leu-Arg-MCA fluorescence; inhibition, % at 5.96 µM; 2,400 tested, under 10 active;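 active = average inhibition across replicates above the hit cutoff set in the earlier primary screen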
# Target sequence (P07711 whole entry, looked up): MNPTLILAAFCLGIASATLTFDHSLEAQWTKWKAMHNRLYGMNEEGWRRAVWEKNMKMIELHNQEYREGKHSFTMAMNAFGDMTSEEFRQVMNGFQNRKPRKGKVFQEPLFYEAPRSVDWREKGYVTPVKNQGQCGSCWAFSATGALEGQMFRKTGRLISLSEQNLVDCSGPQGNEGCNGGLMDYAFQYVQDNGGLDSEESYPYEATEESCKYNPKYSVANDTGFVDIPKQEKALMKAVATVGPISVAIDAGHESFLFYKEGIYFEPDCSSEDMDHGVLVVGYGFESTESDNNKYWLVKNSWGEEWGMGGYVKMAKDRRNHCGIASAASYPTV
# A number is an active result; . = inactive; ? = inconclusive; / = no result shown.
SMILES,APOBEC3G inh,NRP1-CendR mod,PfM18AAP inh-1,APOBEC3A inh,CR mimetic SO,ALR H2O2 inh,PfM18AAP inh-2,CTSL1 counter
Cc1cc(C)cc(C(=O)n2cnnc2N)c1,.,.,48,.,.,.,59,.
Cc1c(/C=N/NC(N)=O)c2ccccn2c1C(=O)c1ccncc1,.,.,.,.,.,.,/,/
Cc1ccc(/C=C/C(=O)Nc2nn[nH]n2)o1,.,.,51.3,.,.,.,.,.
CCC(=O)N1CC2(CC(c3cccc(NC(=O)CC(c4ccccc4)c4ccccc4)c3)=NO2)C[C@H]1C(N)=O (stereo not given in full),.,.,/,.,.,.,/,/
O=[N+]([O-])c1ccc(N/N=C/c2c[nH]c3ccccc23)cc1,.,.,37.0,.,.,.,.,.
Cc1ccn2c(C(=O)NNC(=O)Nc3ccc(Cl)cc3)c(C)nc2c1,.,.,63.9,.,.,?,48.1,.
Cc1cc(C)n(-c2nnc(NC(C)(C)C)nn2)n1,.,.,.,.,.,.,/,/
CC(=O)Oc1ccc2c(=O)c(Oc3ccccc3)c(C)oc2c1OC(C)=O,.,.,44.3,.,.,99.5,.,.
Cc1ccsc1C(=O)NNC(=O)Nc1ccc(Cl)c(Cl)c1,.,.,41.2,.,.,.,.,.
Cc1cccn2c(=O)nc(SCC(=O)NCc3ccco3)nc12,.,.,/,.,.,.,/,/
CCC(=O)NNc1nc2c(Cl)cccc2s1,.,.,33.1,.,.,.,.,.
O=C(NCc1ccccc1)c1ccc(CN2CCOCC2)cc1,.,.,.,.,.,.,/,/
CCOc1ccc(N2C(=O)c3ccccc3NC2(C)CC)cc1 (stereo not given),.,.,/,.,.,.,/,/
COc1cccc(Cn2c(NCc3ccccn3)nc3c2c(=O)n(C)c(=O)n3C)c1,/,/,.,/,/,/,/,/
CSc1ccc(CNC(=O)C2Cc3cc(S(=O)(=O)N4CCCCC4)ccc3N2C(C)=O)cc1 (stereo not given),.,.,.,.,.,.,/,/
CCc1cc(=O)oc2c(C)c(O)c(CN(C)C)cc12,.,.,.,.,.,.,/,/
NC(=O)Cc1c[nH]c2cccc(O)c12,.,.,47,.,.,.,.,.
COc1ccc(-c2cc(C#N)nc(NN)n2)cc1,.,.,36.5,.,.,.,36.0,.
Cc1c(C(=O)c2no[n+]([O-])c2C(=O)c2cnn(C)c2C)cnn1C,.,.,58.7,.,.,.,77.4,.
O=C(N/N=C/c1coc2ccccc2c1=O)c1ccccc1Br,.,.,35.7,.,.,.,.,.
CCOc1ccc(C2C(C#N)=C(N)SC(N)=C2C#N)c(OCC)c1,.,.,.,.,.,.,/,/
COc1ccc(C(=O)NCc2nnc(SCC(=O)Nc3nnc(C)s3)o2)cc1,.,.,35,.,.,99,.,.
O=C(NNC(=O)c1ccc(SCC2CCCO2)c([N+](=O)[O-])c1)c1ccc(Cl)c([N+](=O)[O-])c1 (stereo not given),.,.,.,.,.,.,/,/
O=C(Cc1ccc(F)cc1)Nc1ccccc1N1CCCC1,.,.,32.5,.,.,88.6,.,.
NC(=O)C1=C(c2ccccc2)c2ccccc2C1=O,/,.,/,/,/,/,/,/
SMILES,APOBEC3G inh,NRP1-CendR mod,PfM18AAP inh-1,APOBEC3A inh,CR mimetic SO,ALR H2O2 inh,PfM18AAP inh-2,CTSL1 counter
COC(=O)c1cc([N+](=O)[O-])c(-n2cncn2)c([N+](=O)[O-])c1,/,.,83.1,/,/,/,43.7,.
COc1cc(/C=C2\SC(=S)N(Nc3ccccc3)C2=O)ccc1O,.,.,.,.,.,?,/,/
O=C(O)COc1ccc2oc3c(c2c1)CCCC3,.,.,.,.,.,.,/,/
COc1cccc(-n2c(SCc3cc(=O)oc4cc(O)c(O)cc34)nc3ccccc3c2=O)c1,/,.,55.9,/,.,.,.,.
O=C(NNc1cccc(Cl)n1)c1c(Cl)cccc1Cl,.,.,56.1,.,.,.,.,.
CC(=O)/C(=N\Nc1ccc(C)cc1)N1CCOCC1,.,.,55.2,.,.,98.7,.,.
COc1ccc(NC(=S)N(CCC(C)C)C2CCN(C(C)C)CC2)cc1Cl,.,.,.,.,.,.,/,/
CCC(=O)NNc1nc2c(C)cccc2s1,.,.,47.8,.,.,.,.,.
COc1ccc2ccc(OC)c(/C=N/NC(=O)c3cc4ccccc4o3)c2c1,/,.,/,/,/,/,/,/
O=[N+]([O-])c1cc(S(=O)(=O)N2CCCC2)ccc1O,.,.,.,.,.,.,/,/
